Experimental data from PubChem BioAssay AID641 (Vanderbilt High Throughput Screening Facility, 2007).
Hit rate of the full screen: of about 58,000 compounds, about 3,400 (5.9%) were called active. This is one part of a sample in which actives are shown more often than they occur.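 Rule for the calls: active = luminescence count or its row- and column-corrected plate score outside the 99.7% band of the plate's sample wells, on either side; inactive = the rest.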

The compounds below were run against D(1A) dopamine receptor (Homo sapiens) (UniProt P21728) (assay: D1 CRE-luciferase signal change, two-sided – cell-based, HEK293 D1, dopamine EC30, D1 allosteric modulator project, primary screen (AID 641)). Conditions: dopamine EC30 potentiation, at 10 µM, actives deviate in either direction.
Sequence of D(1A) dopamine receptor (Homo sapiens) (P21728 whole entry, looked up): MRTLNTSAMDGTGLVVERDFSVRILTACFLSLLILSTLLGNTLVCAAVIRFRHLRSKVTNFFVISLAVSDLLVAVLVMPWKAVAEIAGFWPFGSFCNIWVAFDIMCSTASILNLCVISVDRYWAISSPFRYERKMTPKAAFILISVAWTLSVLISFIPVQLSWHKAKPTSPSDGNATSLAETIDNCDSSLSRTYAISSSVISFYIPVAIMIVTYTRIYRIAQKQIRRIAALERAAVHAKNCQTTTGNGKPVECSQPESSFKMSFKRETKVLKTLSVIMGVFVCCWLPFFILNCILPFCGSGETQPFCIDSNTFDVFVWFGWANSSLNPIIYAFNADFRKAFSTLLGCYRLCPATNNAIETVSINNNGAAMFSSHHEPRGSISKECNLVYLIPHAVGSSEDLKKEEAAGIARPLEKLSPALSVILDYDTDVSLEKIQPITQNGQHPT

Compound | B-score
O=C(c1ccco1)N1CCN=C1SCc1cccc(Cl)c1 | 6.32 (active)
CCCCSc1nc2c(c(=O)n1CC)SC(C)C2 (stereo unspecified) | 9.06 (active)
CCC(Sc1nncn1C)C(=O)Nc1nnc(-c2ccc(Cl)cc2)s1 (stereo unspecified) | 0.176 (inactive)
CNC(=O)CN1C(=O)c2ccccc2S1(=O)=O | 0.686 (inactive)
Brc1cccc(-c2nnc3n2CCC3)c1 | 0.138 (inactive)
CNC(=O)C1CC(=O)N(Cc2ccc3c(c2)OCO3)C(=Nc2ccc(F)cc2)S1 (stereo unspecified) | -4.24 (active)
Cc1ccc(-c2csc3nnc(SCC(=O)NCc4ccco4)n23)cc1 | 1.29 (inactive)
CC(=O)OC(C)C[N+](C)(C)C (stereo unspecified) | 6.75 (active)
CCSC1=C(C#N)C(=O)n2c1cc1c2CCCC1 | -0.914 (inactive)
CCOC(=O)c1cc2ccccc2nc1C | 0.135 (inactive)
Cc1ccc(-n2ncc3c(=O)[nH]cnc32)c(C)c1 | -0.523 (inactive)
CCCn1c(C(O)c2ccc(OCC)cc2)nc2ccccc21 (stereo unspecified) | -0.886 (inactive)
Oc1ccc(Cl)cc1/C=N/c1nc2ccccc2[nH]1 | 1.49 (inactive)
CN(Cc1ccccc1)c1nc2c(c(=O)[nH]c(=O)n2C)n1CCSc1nc2ccccc2[nH]1 | 1.93 (inactive)
CC1(C)CC(=O)c2cc(OCC(=O)NCC3CCCO3)ccc2O1 (stereo unspecified) | -0.0202 (inactive)
O=C(Nc1nc(-c2ccc3c(c2)OCO3)cs1)c1ccncc1 | -3.4 (active)
O=C(NCc1ccco1)c1cnn2c(C(F)(F)F)cc(-c3ccco3)nc12 | 4.37 (active)
Cc1cc(C)c2c(n1)nn1c(-n3ccnc3)cc(C)nc21 | 5.98 (active)
Cn1c(=NC(=O)C2CC2)sc2cc(F)cc(F)c21 | 1.19 (inactive)
COc1ccc(CCNC(=O)C2CCN(c3nn4c(=O)cc(C)nc4s3)CC2)cc1OC | -0.543 (inactive)
Cc1cc(Nc2ccc(Br)cc2F)n2ncnc2n1 | -0.165 (inactive)
O=C(O)c1ccc(-n2cccc2)cc1O | -0.446 (inactive)
COc1ccc(-c2nnn(CC(=O)N(CCO)C(C(=O)NC3CCCC3)c3ccc(F)cc3)n2)cc1 (stereo unspecified) | -0.256 (inactive)
C=CCNC(=O)C1CC=CCC1C(=O)O (stereo unspecified) | 0.00169 (inactive)
CC(C)C1C2=C(CC(C)(C)CC2=O)ON1c1ccccc1 (stereo unspecified) | 6.74 (active)
CCSC(C)CC1C/C(=N/O)c2c(C)noc2C1 (stereo unspecified) | 3.09 (inactive)

Compound | B-score
Cn1c(=O)[nH]c(=O)c2c1nc(N1CCCCCC1)n2CC(=O)c1ccccc1 | 0.0681 (inactive)
CCCS(=O)(=O)N1CCC(C(=O)NCCc2ccc(OC)c(OC)c2)CC1 | 1.44 (active)
CCCc1nc(SCC(=O)Nc2ccccc2OC)c2c(=O)n(C)c(=O)n(C)c2n1 | 1.18 (inactive)
CCCOC(=O)CC1C(=O)NCCN1Cc1ccc(F)cc1 (stereo unspecified) | -0.0757 (inactive)
COCCn1c(-c2ccc(OC)c(OC)c2)nc2ccccc21 | 1.2 (inactive)
O=C(C1CCCO1)N(Cc1ccccc1)c1ccccc1 (stereo unspecified) | 0.947 (inactive)
CCCCNc1nc2ccccc2nc1NS(=O)(=O)c1cccs1 | 19.3 (active)
Cc1ccc(S(=O)(=O)N2CC(=O)Nc3ccccc32)cc1C | 0.0538 (inactive)
CCOc1cc(N2CCOCC2)c(OCC)cc1NC(=O)COc1cccc2cccnc12 | -6.32 (active)
COc1ccc(-c2n[nH]c(C)c2-c2ccc(OC)c(OC)c2)c(O)c1 | 2.72 (active)
COc1cc(-c2nn3c(-c4cccc(C)c4)nnc3s2)cc(OC)c1OC | 5.22 (active)
C=CCOC(=O)C1=C(C)OC(N)=C(C#N)C1c1ccc(F)cc1 (stereo unspecified) | 0.241 (inactive)
O=C(C1CCN(S(=O)(=O)c2cccs2)CC1)N1CCCCCC1 | -0.0225 (inactive)
COc1ccc(N2C(=O)C3CCCN3C2c2cc(OC)c(OC)cc2OC)cc1 (stereo unspecified) | 0.17 (inactive)
CC1CCC(NC(=O)c2ccc(N3CCCC3=O)cc2)CC1 (stereo unspecified) | -0.328 (inactive)
Cc1cccc(Cn2c(SCCO)nc3c2c(=O)n(C)c(=O)n3C)c1 | 0.248 (inactive)
CCOC(=O)c1sc(NC(=O)C(CC)Sc2nccn2C)nc1C (stereo unspecified) | 0.947 (inactive)
CCCc1[nH]nc2c1C(c1ccc(OC)c(Cn3nc(C)c(Br)c3C)c1)C(C#N)=C(N)O2 (stereo unspecified) | 0.961 (inactive)
CN(CCC#N)c1ncnc2scc(-c3ccccc3)c12 | 1.98 (inactive)
CCOC(=O)C1=C(C)NC(C)=C(C(=O)OCC)C1c1ccccn1 | -0.891 (inactive)
COc1ccc(C2N=C(N)N=C(N)N2c2ccccc2)cc1OC (stereo unspecified) | -3.55 (active)
COc1ccc(NC(=O)C2CCCN(S(=O)(=O)c3cccc4cccnc34)C2)cc1 (stereo unspecified) | -1.11 (inactive)
Cc1ccc(-c2noc(CSc3nnnn3-c3ccccc3)n2)cc1 | 0.0126 (inactive)
Fc1ccc(OCc2nn3c(Cn4nnc5ccccc54)nnc3s2)cc1 | -0.628 (inactive)
C/C(=C\C(=O)c1cccnc1)Nc1ccc(C)c(C)c1 | 0.381 (inactive)
O=C(CCN1C(=O)c2ccccc2C1=O)Nc1ccncc1 | 0.176 (inactive)

Compound | B-score
Cn1c(-c2ccc(F)cc2)cnc1SCC(=O)NCc1ccco1 | -0.294 (inactive)
O=C(NCc1ccc2c(c1)OCO2)C1CCCN(S(=O)(=O)c2cccs2)C1 (stereo unspecified) | -0.0139 (inactive)
O=C(NC1CCCCC1)C1CCCN(S(=O)(=O)c2cccs2)C1 (stereo unspecified) | 0.0829 (inactive)
Cc1ccc(OCCCC(=O)N2CCOCC2)c(C)c1 | -1.03 (inactive)
COC(=O)COc1ccc2oc(=O)cc(C)c2c1 | 0.00198 (inactive)
CCn1cc(C(=O)N2CCN(Cc3ccc4c(c3)OCO4)CC2)c2cc(OC)c(OC)cc2c1=O | -1.2 (inactive)
COc1ccc(-c2nc(-c3ccccc3)no2)c(OC)c1 | -4.54 (active)
CCOC(=O)c1ccc(Nc2cc(C)nc3nc(C)nn23)cc1 | 0.18 (inactive)
O=C(Nc1nc(-c2ccncc2)cs1)C1COc2ccccc2O1 (stereo unspecified) | 1.39 (inactive)
Cn1c(Cc2csc(N)n2)nnc1SC/C=C/c1ccccc1 | 0.477 (inactive)
COc1nc(OC)nc(N(C)CCO)n1 | 0.849 (inactive)
COc1cc(-n2c(C)nc3cc(C(=O)NCc4ccco4)ccc32)cc(OC)c1OC | 0.213 (inactive)
COc1cccc(CNC(=O)C2CCN(S(=O)(=O)c3cccc4cccnc34)CC2)c1 | 0.421 (inactive)
C=C(C)Cn1c(N2CCN(CC)CC2)nc2c1c(=O)[nH]c(=O)n2C | 0.264 (inactive)
CC1=CC(C)(C)N(C(=O)CSc2nccn2C)c2cc(C)ccc21 | -0.925 (inactive)
COc1ccc(-c2nnc(SCC(=O)NC3CCCCC3)o2)cc1OC | 5.11 (active)
CN1CCN(Cc2c(O)ccc3c2oc(=O)c2ccccc23)CC1 | -0.323 (inactive)
Cc1cc(=O)cc(C)[nH]1 | -0.271 (inactive)
Cn1c(=O)c2cn(-c3cccc4ccccc34)cc2n(C)c1=O | 3.56 (active)
N/C(=N\c1nc2ccccc2o1)NC(=O)C(Cc1ccccc1)N1C(=O)c2ccccc2C1=O (stereo unspecified) | -0.0263 (inactive)
CCOC(=O)C1Cn2c(nc3c(c2=O)C(C)(CC)Cc2ccccc2-3)S1 (stereo unspecified) | -0.309 (inactive)
Cc1ccc(N(CC(O)CN2CCCC2)S(=O)(=O)c2ccccc2)cc1 (stereo unspecified) | 0.09 (inactive)
C/C(=C\C(=O)c1ccccc1)Nc1cccc(O)c1 | 4.14 (active)
COCCN(CC(=O)Nc1ccccc1C)S(=O)(=O)c1ccc(S(=O)(=O)N2CCCC2)cc1 | 0.0335 (inactive)
Cc1cc(C)c2c(n1)nn1c(N3CCN(c4cccc(Cl)c4)CC3)cc(C)nc21 | -0.0327 (inactive)
CCn1nc(NC(=O)c2ccco2)c2cc3ccc(C)cc3nc21 | 0.36 (inactive)

Compound | B-score
CC(C)C(=O)Nc1c(C(=O)c2ccc(F)cc2)oc2ccccc12 | 1.66 (inactive)
CCOc1cc(-c2noc(CCC(=O)N3CCOCC3)n2)ccc1OC | 13.7 (active)
CC(=O)Nc1ccc(N2CCOCC2)c(C(=O)Nc2cccc(C)c2)c1 | -0.395 (inactive)
O=C(NCc1ccco1)c1cccn2c(=O)c3cc(Br)ccc3nc12 | -0.861 (inactive)
CCOC(=O)N1CCN(C(=O)CN(c2ccc(C)c(C)c2)S(=O)(=O)c2ccccc2)CC1 | -0.0191 (inactive)
CCOc1cccc(NC(=O)CC#N)c1 | -0.00988 (inactive)
CCOc1ccc(NC(=O)Nc2cc(C)on2)cc1 | -0.142 (inactive)
COc1ccc(CCNC(=O)c2cc(-c3ccc4c(c3)OCO4)on2)cc1OC | 0.448 (inactive)
COCCNC(=O)COc1ccc(C)c(C)c1 | 0.751 (inactive)
COc1ccccc1N1CC(O)=C(c2nc3ccccc3s2)C1=N | -0.346 (inactive)
COc1ccc(S(=O)(=O)N2CCOCC2)cc1C(=O)Nc1nc2ccccc2s1 | -0.687 (inactive)
CCCS(=O)(=O)N1CCC(C(=O)NCCCN(C)Cc2ccccc2)CC1 | -0.981 (inactive)
CCOC(=O)C1=C(O)CSC1=Nc1cccc(Cl)c1 | 7.94 (active)
CCOc1ccc2[nH]c(=O)c(CN(Cc3nnnn3CCc3ccccc3)CC3CCCO3)cc2c1 (stereo unspecified) | 1.9 (inactive)
COc1cccc(NC(=O)C2CCCN2C(=O)OCc2ccccc2)c1 (stereo unspecified) | 0.12 (inactive)
CN(c1nc2ccccc2n2c(-c3ccco3)nnc12)S(=O)(=O)c1ccccc1 | 1.04 (inactive)
Cn1nnnc1SCc1cc(=O)[nH]c2ccccc12 | 0.325 (inactive)
O=c1cc(CSc2ccccn2)nc(N2CCN(c3ccccc3)CC2)[nH]1 | 0.00444 (inactive)
CCOC(=O)c1cc(C)sc1NC(=O)C1CCC1 | 7.64 (active)
COc1cc(C(O)c2nc3ccccc3n2C)cc(OC)c1OC (stereo unspecified) | -0.575 (inactive)
COC(=O)Cn1c(=NC(=O)CSCC(=O)Nc2cc(C)on2)sc2ccccc21 | -0.763 (inactive)
CC(C)(C)NC(=O)c1cc(NC(=O)c2ccco2)cc(NC(=O)c2ccco2)c1 | -0.752 (inactive)
c1ccc(COc2nsnc2N2CCOCC2)cc1 | 5.03 (active)
